# Data as given in PMC7862700, “An all-to-all approach to the identification of sequence-specific readers for epigenetic DNA modifications on cytosine”.
# What was measured:
# Experiment in all cases: DAPPL (digital affinity profiling via proximity ligation, sequencing); 10 mM Tris-HCl pH 7.5, 50 mM NaCl, 1 mM DTT, 4% glycerol, room temperature, 30 min; GST-TFs on glutathione beads, 16-mer random dsDNA library, 0.1% formaldehyde crosslink after washing; high values mean tight binding
# FLI1 = biological target: T1, FLI1 (Homo sapiens, UniProt Q01543 1-452); conditions: protein: recombinant; tags: N-terminal GST; dsDNA, one strand shown
# T1 sequence: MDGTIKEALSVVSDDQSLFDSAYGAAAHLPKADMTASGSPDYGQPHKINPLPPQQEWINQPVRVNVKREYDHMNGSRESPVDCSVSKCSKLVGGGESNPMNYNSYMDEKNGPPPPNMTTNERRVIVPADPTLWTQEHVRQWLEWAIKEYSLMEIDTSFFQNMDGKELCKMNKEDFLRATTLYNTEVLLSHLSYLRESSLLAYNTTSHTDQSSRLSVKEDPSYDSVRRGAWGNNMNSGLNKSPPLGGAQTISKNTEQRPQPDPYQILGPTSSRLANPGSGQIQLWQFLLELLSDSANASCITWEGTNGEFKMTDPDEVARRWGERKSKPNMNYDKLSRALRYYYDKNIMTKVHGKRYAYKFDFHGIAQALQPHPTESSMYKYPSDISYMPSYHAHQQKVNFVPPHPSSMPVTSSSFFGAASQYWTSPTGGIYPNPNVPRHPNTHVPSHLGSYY
# Procedure, shortened: (§1)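 Pools of DNA-barcoded human transcription factors, expressed in yeast as GST fusions on glutathione beads and combined with a tag-only sample, were incubated with 200 nmole of a 16-mer random double-stranded DNA library. Incubation took 30 min at room temperature in Tris/NaCl/DTT/glycerol buffer and was followed by washing, 0.1% formaldehyde crosslinking, proximity ligation (BsaI/T4 ligase, 1 h, 37 °C), PCR amplification and sequencing on an Illumina NextSeq500. Binding signal is the ratio of a hexamer's read frequency for a factor to its frequency for the tag-only sample.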
# ELK1 = biological target: T2, ELK1 (Homo sapiens, UniProt P19419 1-428); conditions: protein: recombinant; tags: N-terminal GST; dsDNA, one strand shown
# T2 sequence: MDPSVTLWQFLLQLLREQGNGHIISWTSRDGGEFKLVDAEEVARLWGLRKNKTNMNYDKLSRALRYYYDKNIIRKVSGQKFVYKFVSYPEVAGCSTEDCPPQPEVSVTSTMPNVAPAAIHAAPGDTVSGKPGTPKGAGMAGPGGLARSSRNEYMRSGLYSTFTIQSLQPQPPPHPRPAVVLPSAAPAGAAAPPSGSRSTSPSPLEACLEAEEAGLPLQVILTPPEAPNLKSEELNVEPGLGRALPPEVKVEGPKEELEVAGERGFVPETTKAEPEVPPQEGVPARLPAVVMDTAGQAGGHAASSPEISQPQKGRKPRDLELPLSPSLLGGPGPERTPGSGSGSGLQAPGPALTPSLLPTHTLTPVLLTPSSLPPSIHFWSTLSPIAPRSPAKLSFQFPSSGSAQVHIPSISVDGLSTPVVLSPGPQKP
# Procedure, shortened: as §1
# GABPA = biological target: T3, GABPA (Homo sapiens, UniProt Q06546 1-454); conditions: protein: recombinant; tags: N-terminal GST; dsDNA, one strand shown
# T3 sequence: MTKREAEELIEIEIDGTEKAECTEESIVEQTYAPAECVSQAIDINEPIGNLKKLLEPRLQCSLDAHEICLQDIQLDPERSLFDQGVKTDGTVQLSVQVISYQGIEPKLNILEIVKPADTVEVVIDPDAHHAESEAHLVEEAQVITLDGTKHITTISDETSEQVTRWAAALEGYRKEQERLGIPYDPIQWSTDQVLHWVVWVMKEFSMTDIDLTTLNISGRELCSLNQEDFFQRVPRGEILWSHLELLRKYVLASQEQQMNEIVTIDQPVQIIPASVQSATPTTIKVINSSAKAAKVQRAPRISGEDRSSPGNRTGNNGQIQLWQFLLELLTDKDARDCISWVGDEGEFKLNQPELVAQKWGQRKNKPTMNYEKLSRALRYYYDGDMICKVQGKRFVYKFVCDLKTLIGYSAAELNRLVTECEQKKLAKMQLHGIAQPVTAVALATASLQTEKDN
# Procedure, shortened: as §1
# ERG = biological target: T4, ERG (Homo sapiens, UniProt P11308 1-479); conditions: protein: recombinant; tags: N-terminal GST; dsDNA, one strand shown
# T4 sequence: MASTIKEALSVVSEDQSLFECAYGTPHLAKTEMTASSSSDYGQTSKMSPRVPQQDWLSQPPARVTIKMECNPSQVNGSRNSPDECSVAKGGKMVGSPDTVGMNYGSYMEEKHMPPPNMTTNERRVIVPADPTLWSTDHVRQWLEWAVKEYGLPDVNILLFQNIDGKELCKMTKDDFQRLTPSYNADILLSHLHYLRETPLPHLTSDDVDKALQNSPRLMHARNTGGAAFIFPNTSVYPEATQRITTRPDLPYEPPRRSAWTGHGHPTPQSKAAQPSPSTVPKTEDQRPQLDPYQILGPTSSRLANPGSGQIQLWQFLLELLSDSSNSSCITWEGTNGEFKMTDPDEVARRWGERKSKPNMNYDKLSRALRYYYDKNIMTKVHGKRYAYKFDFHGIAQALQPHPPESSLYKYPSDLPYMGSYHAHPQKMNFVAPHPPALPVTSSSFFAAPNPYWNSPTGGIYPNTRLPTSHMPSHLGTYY
# Procedure, shortened: as §1
# ELF1 = ELF1 (Homo sapiens, UniProt P32519 1-619); conditions: protein: recombinant; tags: N-terminal GST; dsDNA, one strand shown
# Chain of ELF1 (P32519 whole entry): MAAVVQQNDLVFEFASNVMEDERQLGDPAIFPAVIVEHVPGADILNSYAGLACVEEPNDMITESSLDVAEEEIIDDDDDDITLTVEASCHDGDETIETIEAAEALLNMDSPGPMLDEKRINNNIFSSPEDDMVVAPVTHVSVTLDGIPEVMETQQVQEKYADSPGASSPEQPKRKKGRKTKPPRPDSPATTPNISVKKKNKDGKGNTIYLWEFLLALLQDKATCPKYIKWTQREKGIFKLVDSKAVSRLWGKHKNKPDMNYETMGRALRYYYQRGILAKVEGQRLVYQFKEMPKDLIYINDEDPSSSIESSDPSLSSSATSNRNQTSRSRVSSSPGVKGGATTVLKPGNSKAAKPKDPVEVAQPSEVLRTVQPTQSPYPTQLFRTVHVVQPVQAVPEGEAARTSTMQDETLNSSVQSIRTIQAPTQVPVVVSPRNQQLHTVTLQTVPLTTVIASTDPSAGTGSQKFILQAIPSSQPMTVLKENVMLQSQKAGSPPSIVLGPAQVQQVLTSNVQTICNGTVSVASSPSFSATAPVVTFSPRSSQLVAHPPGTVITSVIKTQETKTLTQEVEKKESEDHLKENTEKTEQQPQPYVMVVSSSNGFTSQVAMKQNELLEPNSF
# Procedure, shortened: as §1
# EHF = biological target: T5, EHF (Homo sapiens, UniProt Q9NZC4 1-300); conditions: protein: recombinant; tags: N-terminal GST; dsDNA, one strand shown
# T5 sequence: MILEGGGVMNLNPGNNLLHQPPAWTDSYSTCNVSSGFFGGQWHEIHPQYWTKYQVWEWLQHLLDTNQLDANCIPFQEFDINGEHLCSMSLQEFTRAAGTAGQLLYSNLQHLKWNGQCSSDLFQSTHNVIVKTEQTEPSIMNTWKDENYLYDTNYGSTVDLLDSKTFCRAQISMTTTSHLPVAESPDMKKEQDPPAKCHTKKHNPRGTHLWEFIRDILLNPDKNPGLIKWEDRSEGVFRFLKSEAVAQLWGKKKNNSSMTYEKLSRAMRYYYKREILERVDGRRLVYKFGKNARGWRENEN
# Procedure, shortened: as §1
# SPI1 = SPI1 (Homo sapiens, UniProt P17947 1-270); conditions: protein: recombinant; tags: N-terminal GST; dsDNA, one strand shown
# Procedure, shortened: as §1
# SPIB = SPIB (Homo sapiens, UniProt Q01892 1-262); conditions: protein: recombinant; tags: N-terminal GST; dsDNA, one strand shown
# Chain of SPIB (Q01892 whole entry): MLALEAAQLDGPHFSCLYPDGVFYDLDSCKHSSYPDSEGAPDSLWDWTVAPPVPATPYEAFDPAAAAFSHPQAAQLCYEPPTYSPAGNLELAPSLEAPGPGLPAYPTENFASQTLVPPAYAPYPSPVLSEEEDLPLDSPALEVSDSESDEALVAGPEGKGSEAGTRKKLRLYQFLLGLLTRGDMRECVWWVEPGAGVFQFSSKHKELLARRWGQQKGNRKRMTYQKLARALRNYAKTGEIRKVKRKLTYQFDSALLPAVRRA
# Procedure, shortened: as §1
# ELK3 = biological target: T6, ELK3 (Homo sapiens, UniProt P41970 1-407); conditions: protein: recombinant; tags: N-terminal GST; dsDNA, one strand shown
# T6 sequence: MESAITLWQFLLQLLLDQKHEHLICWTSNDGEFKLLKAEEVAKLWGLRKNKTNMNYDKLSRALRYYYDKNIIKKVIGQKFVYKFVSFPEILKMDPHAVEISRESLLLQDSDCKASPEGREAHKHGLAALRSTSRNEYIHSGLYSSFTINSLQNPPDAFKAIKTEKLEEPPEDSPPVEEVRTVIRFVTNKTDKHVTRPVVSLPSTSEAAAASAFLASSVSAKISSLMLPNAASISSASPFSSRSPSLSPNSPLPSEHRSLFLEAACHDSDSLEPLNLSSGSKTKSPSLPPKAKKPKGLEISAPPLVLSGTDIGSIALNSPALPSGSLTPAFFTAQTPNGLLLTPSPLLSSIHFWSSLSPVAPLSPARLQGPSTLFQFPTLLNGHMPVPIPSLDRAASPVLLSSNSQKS
# Procedure, shortened: as §1
# FEV = biological target: T7, FEV (Homo sapiens, UniProt Q99581 1-238); conditions: protein: recombinant; tags: N-terminal GST; dsDNA, one strand shown
# T7 sequence: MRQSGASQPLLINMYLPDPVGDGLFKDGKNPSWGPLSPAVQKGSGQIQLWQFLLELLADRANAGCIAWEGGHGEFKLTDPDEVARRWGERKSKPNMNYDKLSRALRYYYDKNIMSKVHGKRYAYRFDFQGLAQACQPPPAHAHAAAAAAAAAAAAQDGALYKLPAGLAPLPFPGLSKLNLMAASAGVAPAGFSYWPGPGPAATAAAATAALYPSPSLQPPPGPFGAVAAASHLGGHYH
# Procedure, shortened: as §1
# ETV5 = ETV5 (Homo sapiens, UniProt P41161 1-510); conditions: protein: recombinant; tags: N-terminal GST; dsDNA, one strand shown
# Chain of ETV5 (P41161 whole entry): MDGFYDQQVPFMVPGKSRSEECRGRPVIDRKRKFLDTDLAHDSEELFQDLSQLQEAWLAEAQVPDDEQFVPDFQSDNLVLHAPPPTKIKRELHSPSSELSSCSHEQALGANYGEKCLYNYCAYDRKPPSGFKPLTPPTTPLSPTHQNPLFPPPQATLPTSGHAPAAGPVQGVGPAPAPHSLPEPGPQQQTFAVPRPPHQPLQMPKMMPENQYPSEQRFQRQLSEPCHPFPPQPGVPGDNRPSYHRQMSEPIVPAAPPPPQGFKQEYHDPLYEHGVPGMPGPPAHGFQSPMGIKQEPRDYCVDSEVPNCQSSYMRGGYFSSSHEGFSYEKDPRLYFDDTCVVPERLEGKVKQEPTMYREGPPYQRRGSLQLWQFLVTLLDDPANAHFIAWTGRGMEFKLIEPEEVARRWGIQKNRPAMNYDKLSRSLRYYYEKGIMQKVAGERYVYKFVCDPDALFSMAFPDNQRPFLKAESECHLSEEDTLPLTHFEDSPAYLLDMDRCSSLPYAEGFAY
# Procedure, shortened: as §1
# HSF1 = HSF1 (Homo sapiens, UniProt Q00613 1-529); conditions: protein: recombinant; tags: N-terminal GST; chain copies: 3; dsDNA, one strand shown
# Chain of HSF1 (Q00613 whole entry): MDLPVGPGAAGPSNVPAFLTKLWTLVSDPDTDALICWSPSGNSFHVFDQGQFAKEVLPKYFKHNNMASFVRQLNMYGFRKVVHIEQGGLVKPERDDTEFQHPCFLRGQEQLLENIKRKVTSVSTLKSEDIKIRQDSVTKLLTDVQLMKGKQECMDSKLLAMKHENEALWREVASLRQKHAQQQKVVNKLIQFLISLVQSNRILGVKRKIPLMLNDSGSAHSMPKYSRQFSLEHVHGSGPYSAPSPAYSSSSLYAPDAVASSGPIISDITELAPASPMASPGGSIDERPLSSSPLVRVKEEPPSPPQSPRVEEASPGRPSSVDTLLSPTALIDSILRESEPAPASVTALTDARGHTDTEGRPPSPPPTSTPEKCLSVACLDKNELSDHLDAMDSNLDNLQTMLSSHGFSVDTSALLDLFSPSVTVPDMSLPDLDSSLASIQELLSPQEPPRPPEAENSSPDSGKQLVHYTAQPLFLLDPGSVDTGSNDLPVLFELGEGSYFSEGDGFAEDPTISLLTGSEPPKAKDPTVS
# Procedure, shortened: as §1
# SPIC = biological target: T8, SPIC (Homo sapiens, UniProt Q8N5J4 1-248); conditions: protein: recombinant; tags: N-terminal GST; dsDNA, one strand shown
# T8 sequence: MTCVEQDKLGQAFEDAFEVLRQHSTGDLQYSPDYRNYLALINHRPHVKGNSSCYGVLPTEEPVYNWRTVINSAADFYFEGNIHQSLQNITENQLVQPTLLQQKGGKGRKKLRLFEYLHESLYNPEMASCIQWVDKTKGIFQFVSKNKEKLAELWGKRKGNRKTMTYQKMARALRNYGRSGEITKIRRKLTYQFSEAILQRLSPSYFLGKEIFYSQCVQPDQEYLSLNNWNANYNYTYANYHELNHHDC
# Procedure, shortened: as §1
# ELF4 = ELF4 (Homo sapiens, UniProt Q99607 1-663); conditions: protein: recombinant; tags: N-terminal GST; dsDNA, one strand shown
# Chain of ELF4 (Q99607 whole entry): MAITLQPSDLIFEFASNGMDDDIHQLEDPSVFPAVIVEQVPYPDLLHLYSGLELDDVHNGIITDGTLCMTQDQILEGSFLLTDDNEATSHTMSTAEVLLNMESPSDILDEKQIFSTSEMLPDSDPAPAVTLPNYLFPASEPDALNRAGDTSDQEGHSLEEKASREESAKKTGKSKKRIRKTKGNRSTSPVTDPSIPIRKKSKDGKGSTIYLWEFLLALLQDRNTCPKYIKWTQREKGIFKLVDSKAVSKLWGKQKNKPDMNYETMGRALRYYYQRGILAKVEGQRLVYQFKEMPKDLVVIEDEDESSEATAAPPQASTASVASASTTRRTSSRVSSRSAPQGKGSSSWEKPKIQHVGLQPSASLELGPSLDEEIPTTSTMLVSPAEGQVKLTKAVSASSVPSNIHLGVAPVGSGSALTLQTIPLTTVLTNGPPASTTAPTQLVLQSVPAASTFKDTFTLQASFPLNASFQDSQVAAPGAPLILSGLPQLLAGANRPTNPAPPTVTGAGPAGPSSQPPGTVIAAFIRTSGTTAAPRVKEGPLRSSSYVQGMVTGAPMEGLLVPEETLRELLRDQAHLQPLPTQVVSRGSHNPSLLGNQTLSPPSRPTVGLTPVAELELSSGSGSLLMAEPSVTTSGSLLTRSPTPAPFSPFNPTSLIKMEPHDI
# Procedure, shortened: as §1
# ELK4 = biological target: T9, ELK4 (Homo sapiens, UniProt P28324-2 1-405); conditions: protein: recombinant; tags: N-terminal GST; dsDNA, one strand shown
# T9 sequence: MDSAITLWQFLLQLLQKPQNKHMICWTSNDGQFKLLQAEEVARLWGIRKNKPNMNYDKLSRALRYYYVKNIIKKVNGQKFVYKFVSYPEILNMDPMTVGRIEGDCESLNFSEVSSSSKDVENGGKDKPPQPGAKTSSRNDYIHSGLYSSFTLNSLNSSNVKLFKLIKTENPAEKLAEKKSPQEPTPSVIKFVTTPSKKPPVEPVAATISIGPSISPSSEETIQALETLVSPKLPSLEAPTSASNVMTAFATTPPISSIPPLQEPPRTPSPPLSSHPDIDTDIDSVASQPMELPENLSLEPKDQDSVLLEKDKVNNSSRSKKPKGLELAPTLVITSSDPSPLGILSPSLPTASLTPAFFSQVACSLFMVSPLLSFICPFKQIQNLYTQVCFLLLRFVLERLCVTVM
# Procedure, shortened: as §1
# ETV2 = biological target: T10, ETV2 (Homo sapiens, UniProt O00321 1-342); conditions: protein: recombinant; tags: N-terminal GST; dsDNA, one strand shown
# T10 sequence: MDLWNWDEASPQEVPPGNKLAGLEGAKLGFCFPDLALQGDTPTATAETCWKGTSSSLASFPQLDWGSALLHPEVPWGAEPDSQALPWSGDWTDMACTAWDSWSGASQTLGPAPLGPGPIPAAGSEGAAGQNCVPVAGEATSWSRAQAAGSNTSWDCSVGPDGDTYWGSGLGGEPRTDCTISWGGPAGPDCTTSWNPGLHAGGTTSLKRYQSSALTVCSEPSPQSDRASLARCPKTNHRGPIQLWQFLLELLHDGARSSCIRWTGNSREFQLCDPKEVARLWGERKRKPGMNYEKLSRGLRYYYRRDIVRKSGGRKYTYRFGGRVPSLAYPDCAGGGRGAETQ
# Procedure, shortened: as §1
# ELF3 = biological target: T11, ELF3 (Homo sapiens, UniProt P78545 1-371); conditions: protein: recombinant; tags: N-terminal GST; dsDNA, one strand shown
# T11 sequence: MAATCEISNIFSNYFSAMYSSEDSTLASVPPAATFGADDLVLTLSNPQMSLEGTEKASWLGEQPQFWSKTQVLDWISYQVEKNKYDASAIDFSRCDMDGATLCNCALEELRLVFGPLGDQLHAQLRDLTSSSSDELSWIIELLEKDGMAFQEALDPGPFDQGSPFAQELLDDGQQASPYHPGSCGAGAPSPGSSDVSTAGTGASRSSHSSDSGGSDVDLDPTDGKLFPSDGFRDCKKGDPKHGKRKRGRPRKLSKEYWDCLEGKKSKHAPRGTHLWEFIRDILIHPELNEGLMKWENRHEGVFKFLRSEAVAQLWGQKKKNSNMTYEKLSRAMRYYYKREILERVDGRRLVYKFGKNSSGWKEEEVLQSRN
# Procedure, shortened: as §1
# CRX = CRX (Homo sapiens, UniProt O43186 1-299); conditions: protein: recombinant; tags: N-terminal GST; dsDNA, one strand shown
# Chain of CRX (O43186 whole entry): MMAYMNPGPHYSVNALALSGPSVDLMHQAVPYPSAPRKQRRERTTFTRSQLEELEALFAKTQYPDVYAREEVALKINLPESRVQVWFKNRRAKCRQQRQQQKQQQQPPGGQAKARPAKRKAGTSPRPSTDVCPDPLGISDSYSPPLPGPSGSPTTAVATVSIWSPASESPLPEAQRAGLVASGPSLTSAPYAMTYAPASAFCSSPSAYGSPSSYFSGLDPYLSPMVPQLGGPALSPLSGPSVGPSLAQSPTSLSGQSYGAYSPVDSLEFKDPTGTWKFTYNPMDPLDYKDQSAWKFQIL
# Procedure, shortened: as §1
# ETV1 = ETV1 (Homo sapiens, UniProt P50549 1-477); conditions: protein: recombinant; tags: N-terminal GST; dsDNA, one strand shown
# Chain of ETV1 (P50549 whole entry): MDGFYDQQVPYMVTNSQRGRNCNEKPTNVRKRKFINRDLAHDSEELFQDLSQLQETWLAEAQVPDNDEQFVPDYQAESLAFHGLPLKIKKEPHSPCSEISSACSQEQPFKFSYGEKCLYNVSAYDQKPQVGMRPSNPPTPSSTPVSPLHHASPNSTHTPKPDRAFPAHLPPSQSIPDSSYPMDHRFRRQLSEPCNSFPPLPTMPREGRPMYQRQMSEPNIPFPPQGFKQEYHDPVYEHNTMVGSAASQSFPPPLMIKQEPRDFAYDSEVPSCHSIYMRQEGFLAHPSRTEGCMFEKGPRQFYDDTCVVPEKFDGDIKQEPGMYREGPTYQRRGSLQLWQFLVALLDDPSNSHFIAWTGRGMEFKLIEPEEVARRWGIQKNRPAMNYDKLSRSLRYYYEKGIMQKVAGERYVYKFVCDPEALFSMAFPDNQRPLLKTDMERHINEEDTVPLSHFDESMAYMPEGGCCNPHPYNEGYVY
# Procedure, shortened: as §1
sequence,measurement,setting,value
CTTCGT,binding signal,FLI1,"1.34 fold enrichment (6-mer frequency, TF over GST control)"
same,binding signal,ELK1,"1.45 fold enrichment (6-mer frequency, TF over GST control)"
same,binding signal,GABPA,"1.38 fold enrichment (6-mer frequency, TF over GST control)"
same,binding signal,ERG,"1.3 fold enrichment (6-mer frequency, TF over GST control)"
same,binding signal,ELF1,"1.3 fold enrichment (6-mer frequency, TF over GST control)"
same,binding signal,EHF,"1.36 fold enrichment (6-mer frequency, TF over GST control)"
same,binding signal,SPI1,"1.39 fold enrichment (6-mer frequency, TF over GST control)"
same,binding signal,SPIB,"1.32 fold enrichment (6-mer frequency, TF over GST control)"
same,binding signal,ELK3,"1.4 fold enrichment (6-mer frequency, TF over GST control)"
same,binding signal,FEV,"1.33 fold enrichment (6-mer frequency, TF over GST control)"
same,binding signal,ETV5,"1.33 fold enrichment (6-mer frequency, TF over GST control)"
same,binding signal,HSF1,"1.31 fold enrichment (6-mer frequency, TF over GST control)"
same,binding signal,SPIC,"1.4 fold enrichment (6-mer frequency, TF over GST control)"
same,binding signal,ELF4,"1.29 fold enrichment (6-mer frequency, TF over GST control)"
same,binding signal,ELK4,"1.39 fold enrichment (6-mer frequency, TF over GST control)"
same,binding signal,ETV2,"1.41 fold enrichment (6-mer frequency, TF over GST control)"
same,binding signal,ELF3,"1.41 fold enrichment (6-mer frequency, TF over GST control)"
same,binding signal,CRX,"1.22 fold enrichment (6-mer frequency, TF over GST control)"
same,binding signal,ETV1,"1.32 fold enrichment (6-mer frequency, TF over GST control)"
